# High-throughput results: PubChem, several laboratories
# S1P3 antagonist = S1P3 receptor antagonists, primary screen, cell-based | 170,000 compounds, 0.27% hits | Sphingosine 1-phosphate receptor 3 (Homo sapiens), Q99500 | inhibition, % at 4.98 µM | AID 485, 2006 | CHO S1P3 NFAT-BLA reporter, FRET fluorescence, antagonist mode;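 active means inhibition above the plate cutoff, the mean inhibition of test wells on that plate plus 3 SD, cut at about 28% in these data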;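 further: cells challenged with S1P at its EC80 of 0.8 µM; blue over green emission ratio from cleaved BLA substrate after 4 h stimulation; 0% = S1P-stimulated wells and 100% = unstimulated DMSO-only wells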
# S1P4 ag = S1P4 receptor agonists, primary screen, cell-based. Sphingosine 1-phosphate receptor 4 (Homo sapiens), O95977. S1P4-expressing cell line, agonist reporter assay. activation, % at 4.98 µM. 220,000 compounds, 0.35% hits. AID 1509, 2009; in the data active means activation above about 11%;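 further: 0% = DMSO vehicle and 100% = reference agonist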
# ROMK mod = ROMK potassium channel modulators, primary screen, cell-based, thallium flux, MLSMR library | ATP-sensitive inward rectifier potassium channel 1 (Homo sapiens), P48048 | Tet-inducible ROMK, thallium flux fluorescence; actives lie on both sides | B-score at 10 µM | 130,000 compounds, 2% hits | AID 1918, 2009;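 active means signal ratio slope over the read window, or its plate-corrected B-score, at least 3 SD from the plate mean, either direction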;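 further: B-score of the F/F0 ratio slope over 7 to 12 s after thallium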
# RAM inhibit = inhibitors of the yeast RAM network, primary screen, dse1pr::URA3 reporter, 5-FOA selection; 190,000 compounds, 1.8% hits; inhibition, % at 50 µM; S. cerevisiae dse1pr::URA3 reporter, 5-FOA growth OD615, 2 d; analog-sensitive cbk1-as2 kinase mutant strain;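 active means inhibition above a set limit, 3 SD over mean compound inhibition, cut at about 8.4% in these data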;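 further: 0% = DMSO-only wells with no growth and 100% = 10 µM 1-NA-PP1 full growth; inhibition rescues growth on 5-FOA so higher OD means more RAM inhibition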
# KCC2 mod = KCC2 cotransporter modulators, thallium flux, primary screen, cell-based, HEK293 KCC2, FluoZin-2 fluorescence, MLSMR. Solute carrier family 12 member 5 (Homo sapiens), Q9H2X9. B-score of Tl+ flux slope (higher = more flux/activation; lower = inhibition) at 10 µM. KCC2 cells, thallium flux FluoZin-2 fluorescence. 190,000 compounds, 2.2% hits;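 active means thallium flux slope and its plate-corrected score both differing from the plate sample mean at a set confidence after two filtering rounds, in either direction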;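 further: slope of fluorescence scaled to starting intensity during 10 to 20 s after thallium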
# Target sequence (Q9H2X9 whole entry, looked up): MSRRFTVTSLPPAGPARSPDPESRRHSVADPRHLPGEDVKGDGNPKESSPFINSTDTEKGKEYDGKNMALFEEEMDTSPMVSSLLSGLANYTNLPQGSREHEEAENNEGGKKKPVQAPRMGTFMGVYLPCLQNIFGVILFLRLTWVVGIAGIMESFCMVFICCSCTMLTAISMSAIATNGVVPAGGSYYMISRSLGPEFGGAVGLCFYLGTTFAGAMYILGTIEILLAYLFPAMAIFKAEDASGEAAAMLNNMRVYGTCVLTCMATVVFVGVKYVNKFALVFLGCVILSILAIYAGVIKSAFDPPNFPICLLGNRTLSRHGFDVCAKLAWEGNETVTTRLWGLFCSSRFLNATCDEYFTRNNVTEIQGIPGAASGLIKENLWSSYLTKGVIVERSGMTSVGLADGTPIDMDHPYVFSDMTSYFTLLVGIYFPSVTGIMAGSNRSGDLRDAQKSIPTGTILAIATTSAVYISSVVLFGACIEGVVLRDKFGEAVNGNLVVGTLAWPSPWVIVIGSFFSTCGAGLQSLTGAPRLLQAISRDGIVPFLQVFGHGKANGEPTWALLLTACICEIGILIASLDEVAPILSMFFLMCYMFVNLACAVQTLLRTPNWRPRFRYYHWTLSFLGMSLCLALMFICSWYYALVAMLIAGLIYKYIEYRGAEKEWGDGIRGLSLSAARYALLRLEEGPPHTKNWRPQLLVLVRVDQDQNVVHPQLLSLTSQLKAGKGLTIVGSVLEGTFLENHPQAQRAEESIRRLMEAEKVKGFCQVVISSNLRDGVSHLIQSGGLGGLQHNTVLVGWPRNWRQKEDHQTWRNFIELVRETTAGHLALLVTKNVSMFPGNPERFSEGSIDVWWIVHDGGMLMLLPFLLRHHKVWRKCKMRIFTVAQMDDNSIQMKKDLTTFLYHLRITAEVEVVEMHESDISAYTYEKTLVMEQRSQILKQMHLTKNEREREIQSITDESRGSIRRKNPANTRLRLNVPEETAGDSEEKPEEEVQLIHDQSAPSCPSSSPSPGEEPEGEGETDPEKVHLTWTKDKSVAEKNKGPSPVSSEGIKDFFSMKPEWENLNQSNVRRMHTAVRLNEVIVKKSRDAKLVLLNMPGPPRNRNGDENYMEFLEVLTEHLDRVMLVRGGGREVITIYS
# S1P4 antag = S1P4 receptor antagonists, primary screen, cell-based | AID 1510, 2009 | S1P4-expressing cells, antagonist mode, reporter read-out | Sphingosine 1-phosphate receptor 4 (Homo sapiens), O95977 | 220,000 compounds, 0.26% hits | inhibition, % at 4.98 µM; in the data active means inhibition above about 29%;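 further: 0% = wells stimulated with agonist and 100% = vehicle wells without agonist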
# S1P4 agonist cf = S1P4 receptor agonists, retest, confirmation, cell-based, high throughput | activation, % at 4.98 µM | S1P4 agonist cell-based reporter assay | AID 1523, 2009 | shares compounds with S1P4 ag | 740 compounds, 7% hits; in the data active means activation above about 12%;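 further: 0% = vehicle and 100% = full reference agonist response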
# S1P1 agonist = S1P1 receptor agonists, human, counter-screen for S1P4 agonist project, cell-based. shares compounds with S1P4 ag. S1P1 agonist cell-based assay, activation. activation, % at 4.98 µM. 740 compounds, 4% hits; in the data active means activation above about 21%;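 further: 0% = vehicle wells and 100% = reference agonist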
# * marks the source's active call; other numbers are inactive results; i = inactive; . = no result shown. Sampled rows, rich in hits. Any-hit rate of the full collection: about 5.1%.
SMILES,S1P3 antagonist,S1P4 ag,ROMK mod,RAM inhibit,KCC2 mod,S1P4 antag,S1P4 agonist cf,S1P1 agonist
O=C(Nc1ccnc(-c2cccnc2)n1)c1ccc(Cl)c(Cl)c1,.,27*,1.8,3,.,19,-1,1
O=c1oc2c(CN3CCN(CCO)CC3)c(O)ccc2cc1-c1ccccn1,8,14*,.,.,0.079,1,6,3
Cc1ccc2[nH]c(=O)c(CN(C)C(=O)c3cccs3)cc2c1,-23,22*,.,1,-0.11,-11,-3,-7
O=C(Nc1ccc(Br)cc1)c1csc(-c2ccncc2)n1,-8,19*,0.24,1,-1,10,-2,-3
CC1CCCN(C(C(=O)NC2CCCCC2)c2cc3c(cc2[N+](=O)[O-])OCO3)C1 (stereo not given),11,1,-1.4,1,-0.081,-21,.,.
Cc1ccc(C)c(SCC(=O)OCC(=O)NCc2ccccc2)c1,-13,0,0.26,1,0.0083,-10,.,.
O=C(N/C=C\n1cnc2cc(C(F)(F)F)ccc21)c1ccc([N+](=O)[O-])cc1,2,0,.,.,0.22,-2,.,.
CCCCC(=O)NC(=S)Nc1nnn(CCC)n1,-18,179*,.,-2,-0.21,7,-2,-6
CCOC(=O)c1nc(NCCc2ccccc2)sc1C,-3,30*,-0.0066,0,-1.8,-11,-2,-6
CCOCCCn1c(=NC(C)=O)c(C#N)cc2c(=O)n3cccc(C)c3nc21,-14,12*,.,.,-0.63,-9,2,28*
C=CCc1c(O)c(CC)cc2c(C)cc(=O)oc12,-2,28*,0.38,.,-1.3,-8,6,7
Nc1ccccc1SSc1ccccc1N,3,1,.,.,2.7,-6,.,.
Cc1nc(-c2ccncc2)sc1C(=O)Nc1ccc(Br)cc1,-14,20*,-0.25,1,0.023,4,-1,-8
COc1cc(C#N)c(NC(=S)N2CCOCC2)cc1OC,-19,24*,0.22,2,.,-3,-2,-7
C/C(N)=C(/C#N)C(=O)COC(=O)Cc1coc2ccc3ccccc3c12,-18,0,-0.17,2,.,-17,.,.
CCOC(=O)C1=C(C)NC(=O)NC1c1ccc(N2CCC(c3ccccc3)=N2)cc1 (stereo not given),-15,15*,-0.65,6,-1.2,1,7,16
Nc1nc(NCC2CCCO2)nc(Nc2ccc(F)cc2)c1[N+](=O)[O-] (stereo not given),6,25*,.,4,-0.25,-10,-3,-1
Cc1ccc(/C=N/n2c(-c3ccco3)n[nH]c2=S)s1,-9,0,0.29,5,2.1,-1,.,.
CC(C)(C)NS(=O)(=O)c1ccc(CCC(=O)NCc2cccnc2)cc1,.,-1,.,1,0.0071,1,.,.
COCCSc1ccccc1C(=O)N1CCN(Cc2ccccc2)CC1,-9,13*,-0.024,2,-1.2,-10,-2,-7
COc1ccc(C(N)=S)cc1,12,-1,0.24,0,0.99,-11,.,.
CCNC(=S)NNC(=O)c1cc(C)nc2ccccc12,-8,44*,.,2,1.2,-5,-1,2
C=CCn1c(SCC(=O)Nc2nnc(CC)s2)nnc1-c1ccco1,-9,29*,-0.064,-1,-0.17,-15,-1,1
Cc1ccc(NC(=O)Cn2cnc3ccccc32)cc1C,-7,58*,-1.6,0,0.77,0,-2,3
COc1ccc(C2CC(c3cccs3)=NN2c2ccc(C=O)cc2)cc1 (stereo not given),17,23*,-1.4,6,i,-6,17*,21*
SMILES,S1P3 antagonist,S1P4 ag,ROMK mod,RAM inhibit,KCC2 mod,S1P4 antag,S1P4 agonist cf,S1P1 agonist
NC(=O)C1CCN(c2ncc(C(F)(F)F)cc2Cl)CC1,-1,1,-0.57,0,-0.14,-14,.,.
O=C1/C(=C/c2ccccn2)COc2ccccc21,-14,-2,-1.6,-1,0.53,7,.,.
COc1cccc(CNc2cccc(C(F)(F)F)c2)c1O,-17,17*,0.33,-2,1.2,6,-2,-4
O=C(C[n+]1cccc(NC(=O)c2ccccc2)c1)c1ccccc1,.,-1,.,1,.,-15,.,.
O=C(CSCc1ccc(Cl)cc1)Nc1ccc(S(=O)(=O)N2CCCCCC2)cc1,-12,15*,.,0,-1.7,-11,-3,-5
Cn1c(NC(=O)CC(C)(C)C)cc(=O)n(C)c1=O,17,46*,.,-2,-0.82,-1,-2,-3
O=C(NNc1c2ccccc2nc2ccccc12)c1ccccc1O,16,3,0.22,1,1.5,-22,.,.
CC(C)Cn1c(-c2ccccc2F)n[nH]c1=S,8,4,.,2,1.7,-19,.,.
O=C(O)c1ccc(N/N=C/c2ccc(-c3cccc(Cl)c3)o2)cc1,-17,13*,-0.26,.,-1.2,-14,3,9
Cn1c(=NC(=O)c2ccccc2[N+](=O)[O-])sc2cccc(F)c21,12,11*,.,.,-0.21,3,-3,1
Cc1cc(NC(=O)COC(=O)[C@@H](NS(=O)(=O)c2ccc(Br)cc2)C(C)C)no1,14,1,.,.,0.85,9,.,.
CCC1(C(=O)OC)CCc2c(cc(OC)c3ccccc23)C1=O (stereo not given),2,13*,-0.095,.,-0.38,-23,-3,0
CCOC(=O)CC1C(=O)NCCN1S(=O)(=O)c1ccc(Br)cc1 (stereo not given),-18,11*,-0.074,1,0.28,-2,0,4
Cc1cc(C)cc(OCC(=O)NNC(=O)C2CCCO2)c1 (stereo not given),0,-1,-0.16,1,0.69,-11,.,.
N#Cc1ccc(NC(=O)Nc2ccc(Cl)cc2)cc1,44,0,.,2,-1,-12,.,.
Cc1ccc(SCC(=O)Nc2cccc(NC(=O)c3ccco3)c2)cc1,.,1,.,2,-0.14,-3,.,.
